This is an account of results in publication PMC5540273 (PLoS ONE, 2017).

The test system of assay [1] is MKK7. The note with it: concentration: 1 μM, replicates: in singlicate; n = 1.
Assay [2] relates to MKNK1. To be noted: concentration: 1 μM, replicates: in singlicate, n = 1.
Assay [3] has as its system MKNK2. To be noted: concentration: 1 μM, replicates: in singlicate, n = 1.
Assay [4] has as its system T1, MLCK.
T1 construct: gene MYLK3
To be noted: concentration: 1 μM, replicates: in singlicate, n = 1.

The subject of assay [5] is T2, MLK1.
T2 construct: gene MAP3K9
The note with it: concentration: 1 μM, replicates: in singlicate, n = 1.

For assay [6], the system named is MLK2. The note with it: concentration: 1 μM, replicates: in singlicate, n = 1.
In assay [7] the test system is MLK3. The note with it: concentration: 1 μM, replicates: in singlicate, n = 1.
The subject of assay [8] is MRCKA. The note with it: concentration: 1 μM, replicates: in singlicate, n = 1.
Assay [9] concerns T3, MRCKB.
T3 construct: gene CDC42BPB
To be noted: concentration: 1 μM, replicates: in singlicate, n = 1.

The test system of assay [10] is MST1R. The note with it: concentration: 1 μM, replicates: in singlicate, n = 1.
Assay [11] has as its system T4, MST1.
T4 construct: gene STK4
The note with it: concentration: 1 μM, replicates: in singlicate, n = 1.

The subject of assay [12] is T5, MST2.
T5 construct: gene STK3
The note with it: concentration: 1 μM, replicates: in singlicate; n = 1.

Assay [13] relates to T6, MST3.
T6 construct: gene STK24
To be noted: concentration: 1 μM, replicates: in singlicate, n = 1.

Assay [14] has as its system MST4. The note with it: concentration: 1 μM, replicates: in singlicate, n = 1.
The test system of assay [15] is MTOR. The note with it: concentration: 1 μM, replicates: in singlicate, n = 1.
In assay [16] the test system is MUSK. The note with it: concentration: 1 μM, replicates: in singlicate, n = 1.
For assay [17], the system named is MYLK2. To be noted: concentration: 1 μM, replicates: in singlicate, n = 1.
Assay [18] has as its system MYLK4. The note with it: concentration: 1 μM, replicates: in singlicate, n = 1.
For assay [19], the system named is MYLK. The note with it: concentration: 1 μM, replicates: in singlicate, n = 1.
For assay [20], the system named is MYO3A. To be noted: concentration: 1 μM, replicates: in singlicate, n = 1.

The structures appear in SMILES notation. Where “and” joins values, the source holds several entries; their conditions need not be identical. Equal values may be shown once. Read-outs that look alike come from different tables or passages of the source.
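Also: KINOMEscan kinase panel screen.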

Take `COc1cc2c(cc1OC[C@@H](O)CO)ncc1c3ccc(C#N)cc3[nH]c21`: the “%Inh” value in assay [1] is 0%; in assay [2], 97.1%; in assay [3], 99.4%; in [4] it was 94.5%; in assay [5], 3%; in [6] it was 0%. For the same molecule, the “%Inh” value in assay [7] is on record as 0%; in assay [8], 0%; in assay [9], 0%; in assay [10], 9%; in assay [11] it was 0%; in assay [12], 67%. Besides, the “%Inh” value in assay [13] is 11%; in [14], 12%; in assay [15] it was 52%; in assay [16], 0%; in assay [17] it was 44%; in [18] it was 99%. In addition, the “%Inh” value in assay [19] is on record as 3%; in [20], 0%.
In the case of `Fc1ccc(-c2ncn(CCCN3CCOCC3)c2-c2cccnc2)cc1` [SB-211743], the “%Inh” value in assay [1] was 8%; in assay [2], 0%; in assay [3] it was 0%; in assay [4], 0%; in assay [5] it was 0%; in [6], 39%. In addition, the “%Inh” value is recorded as 17% in assay [7]; 0% in [8]; 19% in assay [9]; 0% in [10]; 12% in assay [11]; 40% in assay [12]. Besides, the “%Inh” value in assay [13] amounted to 0%; in assay [14], 0%; in assay [15], 0%; in assay [16], 20%; in assay [17] it was 1%; in [18] it was 0%. Moreover, the “%Inh” value in [19] and in assay [20] was 0% in each case.
For the molecule `COc1ccc(S(=O)(=O)NC2CCN(c3cc(C)nc(Nc4cccc(C#N)c4)n3)CC2)cc1.O=C(O)C(F)(F)F` [GSK1653539], the “%Inh” value in assay [1] is given as 0%; in [2], 0%; in [3] it was 20%; in assay [4] it was 0%; in [5], 0%; in assay [6] it was 0%. For the same molecule, the “%Inh” value in [7] was found to be 27%; in [8], 0%; in assay [9], 0%; in [10] it was 48%; in [11], 0%; in [12], 0%. In addition, the “%Inh” value in assay [13] was 13%; in assay [14] it was 0%; in assay [15] it was 28%; in [16], 0%; in assay [17], 0%; in assay [18] it was 0%. Moreover, the “%Inh” value in [19] amounted to 3%; in assay [20], 17%.
With `O=C(NCCNc1ccnc(Nc2ccc(F)cc2)n1)c1cc2ccccc2s1` [GSK1379874], the “%Inh” value in assay [1] is 0%; in assay [2], 2%; in [3], 0%; in [4], 0%; in assay [5], 6%; in assay [6] it was 0%. For the same molecule, the “%Inh” value was determined as 17% in assay [7]; 13% in [8]; 0% in [9]; 30% in [10]; 0% in [11]; 0% in [12]. The “%Inh” value in [13] was determined as 0%; in assay [14], 0%; in assay [15], 8%; in assay [16] it was 0%; in [17], 0%; in assay [18], 0%. In addition, the “%Inh” value is on record as 15% in [19] and 0% in assay [20].
As for `CCn1cnc2c(N)ncnc21` [GW345098], the “%Inh” value is reported as 0% in assay [1]; 0% in [2]; 0% in assay [3]; 1% in assay [4]; 6% in assay [5]; 12% in assay [6]. For the same molecule, the “%Inh” value was found to be 4% in assay [7]; 0% in assay [8]; 2% in assay [9]; 0% in assay [10]; 8% in assay [11]; 7% in assay [12]. For the same molecule, the “%Inh” value in assay [13] stood at 20%; in assay [14], 0%; in [15], 0%; in assay [16], 2%; in assay [17], 2%; in assay [18], 7%. Also, the results for the “%Inh” value in assay [19] and in [20] were 29% and 12%, respectively.
For the molecule `Cc1ccc(NC(=O)c2ccnc(N3CCN(C)CC3)c2)cc1-c1ccc(C(=O)NCC2CC2)cc1` [GW775604], the “%Inh” value in assay [1] turned out to be 0%; in [2], 2%; in assay [3], 0%; in [4] it was 16%; in assay [5] it was 0%; in assay [6], 21%. Besides, the “%Inh” value worked out at 0% in assay [7]; 0% in assay [8]; 0% in [9]; 0% in assay [10]; 27% in assay [11]; 11% in assay [12]. Besides, the “%Inh” value in [13] is on record as 0%; in assay [14], 0%; in assay [15], 0%; in assay [16] it was 4%; in assay [17], 0%; in assay [18], 0%. For the same molecule, the “%Inh” value in [19] and in assay [20] was 0% in each case.
Turning to `NCCNS(=O)(=O)c1ccc(-c2ccnc3[nH]ccc23)cc1` [GSK977617], the “%Inh” value in assay [1] is 0%; in assay [2] (1 µM), 35% and 28%; in assay [3] (1 µM), 97% and 94.8%; in assay [4] (1 µM), 88% and 77%; in assay [5] (1 µM) it was 21% and 2%; in assay [6] (1 µM), 21% and 18%. Besides, the “%Inh” value in [7] (1 µM) is 22% and 0%; in assay [8] (1 µM), 44% and 0%; in assay [9] (1 µM) it was 80% and 62%; in [10] (1 µM), 21% and 16%; in [11] (1 µM) it was 26% and 0%; in assay [12], 0%. In addition, the “%Inh” value in assay [13] (1 µM) was 27% and 17%; in assay [14] (1 µM), 13% and 0%; in assay [15] (1 µM), 29% and 12%; in assay [16] (1 µM), 30% and 35%; in [17] (1 µM) it was 75% and 42%; in assay [18] (1 µM) it was 99.9% and 99.7%. Besides, the “%Inh” value is 74% and 59% in assay [19] (1 µM); 37% and 16% in assay [20] (1 µM).
For `CN(C1=C(c2ccccc2)C(=O)NC1=O)c1ccccc1` [SB-334860], the “%Inh” value in assay [1] is reported as 47%; in assay [2], 5%; in assay [3] it was 8%; in [4], 0%; in assay [5], 0%; in assay [6], 0%. The “%Inh” value in assay [7] was found to be 19%; in [8], 18%; in assay [9] it was 0%; in [10], 12%; in assay [11], 0%; in [12], 6%. Also, the “%Inh” value in assay [13] is given as 7%; in assay [14], 0%; in assay [15] it was 28%; in [16] it was 0%; in assay [17], 11%; in [18], 19%. The “%Inh” value in assay [19] is recorded as 11%; in assay [20], 33%.
Consider `O=C(NCCCN1CCOCC1)c1cccc(Nc2nccc(Nc3ccc(Oc4ccccc4)cc3)n2)c1` [GW663929], for which the “%Inh” value in assay [1] came to 0%; in assay [2], 0%; in assay [3], 29%; in [4] it was 0%; in assay [5] it was 0%; in [6], 0%. Further, the “%Inh” value in [7] stood at 18%; in [8], 4%; in [9] it was 0%; in assay [10], 37%; in assay [11], 0%; in assay [12] it was 34%. Besides, the “%Inh” value came to 14% in assay [13]; 0% in [14]; 12% in assay [15]; 2% in assay [16]; 0% in assay [17]; 25% in assay [18]. In addition, the “%Inh” value in assay [19] is reported as 0%; in assay [20] it was 35%.
On to `COCCNC(=O)c1ccc(-c2cc(C(=O)NC3CC3)cc(F)c2C)cc1` [GW868318], for which the “%Inh” value came to 37% in assay [1]; 22% in assay [2]; 25% in assay [3]; 13% in assay [4]; 0% in assay [5]; 41% in assay [6]. Besides, the “%Inh” value in assay [7] is recorded as 0%; in assay [8] it was 0%; in assay [9], 14%; in assay [10] it was 20%; in assay [11], 17%; in [12], 24%. Moreover, the “%Inh” value in [13] was 3%; in assay [14], 38%; in assay [15] it was 0%; in [16] it was 28%; in [17] it was 1%; in assay [18], 5%. Also, the figures for the “%Inh” value in [19] and in assay [20] were 29% and 5%, respectively.
